Among all 2,100 compounds or so, about 1,100 (52%) were called active. About 27% were inconclusive and are not listed. Calls follow the shape of the dose curve; as a rule, active = well fitted inhibition curve with a large enough effect; inconclusive = small, poorly fitted or top-dose-only effect; inactive = no such curve, though single readings can be large or run the other way. The set was probably picked from earlier hits. The list shows a part of the results.
Potency is read from the fitted curve at half-maximal effect.

Sequence of DNA dC->dU-editing enzyme APOBEC-3G (Homo sapiens) (Q9HC16 whole entry, looked up): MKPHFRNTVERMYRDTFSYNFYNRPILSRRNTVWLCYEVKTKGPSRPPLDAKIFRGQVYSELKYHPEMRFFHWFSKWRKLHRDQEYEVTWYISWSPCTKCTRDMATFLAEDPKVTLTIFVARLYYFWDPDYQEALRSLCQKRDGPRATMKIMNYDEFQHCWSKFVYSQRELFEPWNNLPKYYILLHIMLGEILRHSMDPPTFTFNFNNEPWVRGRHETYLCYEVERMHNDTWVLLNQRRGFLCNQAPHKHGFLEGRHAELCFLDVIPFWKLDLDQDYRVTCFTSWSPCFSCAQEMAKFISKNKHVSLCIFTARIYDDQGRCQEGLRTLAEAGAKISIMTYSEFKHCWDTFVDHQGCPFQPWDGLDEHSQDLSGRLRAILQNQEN

This assay has as its target DNA dC->dU-editing enzyme APOBEC-3G (Homo sapiens) (UniProt Q9HC16). Description: qHTS for inhibitors of Vif-A3G interactions: Cherry picks counterscreen.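 Also: hits raise yellow fluorescence by blocking Vif-driven A3G-eYFP degradation; nearly all actives have a fitted effect of over 70% in size.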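 As to max response: max response given as percent of control signal.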 As to conditions: HeLa A3G-eYFP + Vif (tagged APOBEC3G with the HIV-1 protein that degrades it), eYFP fluorescence, 24 h. The procedure, abridged: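 HeLa cells stably expressing A3G-eYFP and Vif were treated for 24 h at 37 deg C with compounds at several concentrations; yellow fluorescence (Ex 488 nm, Em 500-530 nm) read by Acumen Explorer, MG132 as positive control.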
Regarding `COc1ccccc1-c1c(C#N)c(N)nc2c1CCc1ccccc1-2`, the Potency is 6.27 µM (active).
With `CCC(=Nc1ccccc1O)C1=C(O)CC(c2ccccc2)CC1=O` (stereo not given), the max response was 16.4% (inactive).
On to `COc1ccc2nccc(/C=C/c3ccc(N(C)C)cc3)c2c1`, for which the Potency is 18.4 µM (active).
On the same count and under the same terms, next, `CN(C)c1ccc(/C=C/c2ccnc3ccccc23)cc1`: 20.6 µM (active).
Consider `C=CCN1C(=O)/C(=C\C=C2\N(C)c3ccccc3C2(C)C)SC1=S`, for which the Potency was 0.291 µM (active).
In the case of `O=C(Nc1nc(-c2ccccn2)cs1)C1CCCC1`, the max response is -16.3% (inactive).
As for `COc1cc(OC)c(/C=C/c2ccnc3ccccc23)c(OC)c1`, the Potency is 7.31 µM (active).
In the case of `Cc1ccc(S(=O)(=O)c2cc3ccccc3oc2=Nc2ccc3c(c2)OCO3)cc1`, the max response was 12.1% (inactive).
Take `Nc1c(C(=O)N/N=C/c2cccnc2)oc2nc(-c3ccccc3)cc(-c3ccco3)c12`: the Potency is 8.2 µM (active).
Regarding `COCCOC(=O)c1[nH]c2c(c1C)C(=O)CC(c1ccccc1)C2` (stereo not given), the Potency is 0.994 µM (active).
On to `CCCCOc1ccc(-c2cc(C(F)(F)F)c(C#N)c(SCC(=O)O)n2)cc1`, for which the Potency was 23.1 µM (active).
For the compound `CCN(CC)C(=O)CSC(Nc1cccc(F)c1)=C(C#N)C#N`, the Potency is 13 µM (active).
On to `O=[N+]([O-])c1ccc(C2=Nc3cc(Cl)ccc3OC2)cc1`, for which the max response was -16.9% (inactive).
As to `CC(=O)N/N=C/c1cc(C(C)(C)C)cc(/C=N/NC(C)=O)c1O`, the Potency is 20.6 µM (active).
On to `CCCN1C(=O)S/C(=C\c2ccc(N3CCOCC3)o2)C1=O`, for which the Potency is 2.23 µM (active).
In the case of `COc1ccc(S(=O)(=O)N2N=C(C)Oc3ccccc3C2=O)cc1`, the Potency is 7.9 µM (active).
For `COc1ccccc1NC(=O)c1sc2ncn(CC(=O)Nc3ccccc3)c(=O)c2c1C`, the Potency was 18.4 µM (active).
`Cn1cccc1/C=C1\SC(=Nc2cccc(O)c2)NC1=O`: the Potency was 11.2 µM (active).
In the case of `COc1ccc(Cl)cc1NC(=O)CN(C)CC(=O)Nc1ccccc1N1CCOCC1`, the Potency is 1.58 µM (active).
`O=[N+]([O-])c1ccccc1S(=O)(=O)Nc1ccc(-c2ccc(N3CCOCC3)nn2)cc1`: the max response is 0.357% (inactive).
The same measure, in the same setting: next, `O=c1[nH]c2ccccc2n2c(=S)[nH]nc12`: -15.5% (inactive); `O=C(CCCCl)Oc1ccc2cc(-c3ccc4ccccc4n3)c(=O)oc2c1`: 32.5% (inactive).
As to `CCN(CC)c1nc2ccccc2nc1C(C#N)C(=O)NCCc1ccccc1` (stereo not given), the Potency is 13 µM (active).
As for `COc1cccc(/C(O)=C/c2nc3ccc(C(=O)NCCc4cccc(C)c4)cc3[nH]c2=O)c1`, the Potency is 13 µM (active).
As to `O=C(O)c1ccccc1/C=N/Nc1ccc(S(=O)(=O)N2CCOCC2)cc1[N+](=O)[O-]`, the max response was -0.239% (inactive).
Regarding `O=[N+]([O-])c1ccccc1C1Nc2cccc3cccc(c23)N1`, the max response was 7.07% (inactive).
Turning to `O=C1c2cccc3c(N4CCCCC4)ccc(c23)C(=O)N1CCO`, the Potency was 14 µM (active).
Same read-out and setting: next, `CCN(CC)c1ccc(/C=N/NC(=O)c2ccco2)c(O)c1`: 7.9 µM (active).
As to `S=C(Nc1ccccc1)N1CCn2c1nc1ccccc12`, the max response is -19.9% (inactive).
Turning to `COc1ccc2nc(N3C(=O)/C(=C/c4ccccc4)NC3=S)sc2c1`, the Potency was 11.6 µM (active).
For `CN1C(=O)/C(=C\c2ccc(N(C)C)cc2)OC1=S`, the Potency is 2.8 µM (active).
For `CN(C)c1ccc(/C=C/c2ccnc3ccccc23)cc1O`, the Potency was 20.6 µM (active).
`COc1ccccc1NS(=O)(=O)c1cc([N+](=O)[O-])ccc1N/N=C/c1c[nH]c2ccccc12`: the Potency is 9.2 µM (active).
For the compound `Cc1ccc(Cn2nnc3c(=O)n(CC(=O)NCc4ccccc4)cnc32)cc1`, the Potency was 8.86 µM (active).
Regarding `O=C(COC(=O)c1ccc(NS(=O)(=O)c2cccs2)cc1O)NCc1ccccc1`, the Potency was 4.44 µM (active).
For the compound `CN1C(=S)N(c2cccnc2)C(=O)/C1=C\c1ccc(N(C)C)cc1`, the Potency is 11.2 µM (active).
Still for that read-out and setting: next, `Cc1ccc(NC(=O)C(=Cc2ccc(C(=O)O)cc2)C(=O)Nc2ccc(C)cc2C)c(C)c1`: 7.04 µM (active); `Cc1ccc(/C=C2/NC(=O)N(Cc3ccccc3)C2=O)s1`: 20.6 µM (active); `O=C(NCc1ccccc1)C(=O)NCC1COc2ccccc2O1` (stereo not given): 12.5 µM (active).
On the same count and under the same terms, next, `O=C1CSC(=S)N1Cc1cccnc1`: 4.11 µM (active); `CCc1ccc(N=Nc2ccc(O)c3[nH]cnc23)cc1`: 7.31 µM (active); `O=C(C[n+]1cccc2cc(Cl)ccc21)c1ccc(I)cc1`: 18.4 µM (active).
For the compound `C(=C\c1c[nH]c2ccccc12)/c1nccc2ccccc12`, the Potency is 10.3 µM (active).
With `COc1ccc2c(c1)c1nc3ccccc3nc1n2Cc1ccc(OC)c(OC)c1`, the Potency was 25.9 µM (active).
On to `CN(C)c1ccc(C=C2SC(=S)N(Cc3ccco3)C2=O)cc1`, for which the Potency is 3.53 µM (active).
As for `CCCCN(CCC(=O)O)c1ccc(/C=C/c2ccnc3ccccc23)cc1`, the Potency was 18.4 µM (active).
As to `CC(C)(C)NCC(=Cc1ccccc1)C(=O)c1ccccc1`, the max response is -3.58% (inactive).
Consider `CCCN1CCc2c(sc(NC(=O)c3ccc(S(=O)(=O)N4CCN(C(=O)OCC)CC4)cc3)c2C(N)=O)C1`, for which the Potency was 23.1 µM (active).
For the compound `COc1ccc(-c2ccc3c(c2)S(=O)(=O)c2cccc(C(=O)NCc4cccc(OC(F)(F)F)c4)c2C3=O)cc1OC`, the Potency is 3.26 µM (active).
As for `COc1cc(/C=C2\SC(N)=NC2=O)cc(Br)c1O`, the Potency was 17.7 µM (active).
`COc1ccc(C(=O)c2sc3nc(-c4ccc(C)cc4)cc(C(F)(F)F)c3c2N)cc1`: the Potency was 0.731 µM (active).
Consider `COc1cc(/C=C2/SC(=S)N(Cc3ccccc3)C2=O)cc(OC)c1O`, for which the Potency was 12.5 µM (active).
On to `S=C(NCCSCc1ccc(Cl)cc1)Nc1ccccc1`, for which the max response is -13.3% (inactive).
The same measure, in the same setting: then `CCCN1C(=O)S/C(=C/c2ccc(N3CCOCC3)o2)C1=O`, with 50.5% (inactive).
Regarding `O=C(Nc1cc(Cl)cc2c1-c1ccc(Cl)cc1C2O)C(Cl)Cl` (stereo not given), the max response was -14.6% (inactive).
`O=C(O)CCCN1C(=O)/C(=C\C(Cl)=C\c2ccccc2)SC1=S`: the Potency is 5.59 µM (active).
Turning to `Cc1ccc2nc3c(cc(S(=O)(=O)c4ccccc4)c(=N)n3Cc3ccco3)c(=O)n2c1`, the max response is 17.8% (inactive).
`CN(C)c1ccc(/C=C/c2ccnc3ccccc23)cc1C=O`: the Potency was 5.17 µM (active).
For `COc1ccc(C2=NOC(C(=O)NCc3cccs3)C2)cc1OC` (stereo not given), the Potency is 7.9 µM (active).
In the case of `c1ccc(-c2cccc(-c3ccccn3)n2)nc1`, the max response was -27.5% (inactive).

The values are drawn from PubChem BioAssay AID651813 (National Center for Advancing Translational Sciences (NCATS), 2012).
